Here are results for 96 compounds from PubChem BioAssay AID2094 (Broad Institute, 2009).

Molecules are shown by their SMILES. In all, about 300,000 compounds went through this assay and about 1,200 (0.4%) were called active. Many of the other results were omitted from the sample, so actives are more common in it than they were. Unmarked numbers belong to inactive results. Rule as the data show it: active = activity change below about -75% (passing the limit was not always enough); inconclusive = no clear call, values can overlap the other calls.

The test in a line: modulation of AI-2 quorum-sensing luminescence – JMH597 strain, luminescence/OD600 ratio, primary screen (AID 2094).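 Also: luminescence divided by OD600 gain over 9 h not by final OD600 alone.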 Particulars: Vibrio harveyi JMH597 AI-2 luminescence/OD600 ratio, 9 h; at 7.5 µM; active compounds read low; 0 = neutral-control median; strain lacks LuxN and CqsS sensors.
Regarding `O=C(Nc1ccccc1F)c1ccc2c(c1)OCO2`, the activity change was -3.7%.
In the case of `COc1ccc(Cc2nnc(N/N=C/c3ccccc3O)[nH]c2=O)cc1OC` it was -86.4% (active); in that of `O=C(Nc1ccccc1)c1ccco1`, 10.6%; in that of `O=C(N/N=C/c1ccc([N+](=O)[O-])o1)c1cn(-c2ccccc2)nc1-c1ccc(F)cc1`, 7.69%.
As to `Cc1ccc(-c2nc3c(cnn3-c3ccccc3)c(=O)o2)cc1`, the activity change is 9.58%.
With `COc1cc(C(=S)NCc2ccccc2)cc(Br)c1O`, the activity change is -79.9% (active).
In the case of `COc1ccccc1NC(=O)COC(=O)Cc1ccc(S(=O)(=O)N2CCCCC2)s1` it was 2.99%; in that of `N#CCSc1nc(-c2ccccc2)nc2ccc(F)cc12`, 12.5%; in that of `CC(C)(C)OC(=O)CNC(=O)c1[nH]cnc1C(=O)N[C@@H](Cc1ccccc1)C(=O)OCc1ccccc1`, 20.9%.
The same measure for `O=C(Nc1ccc(O)cc1)c1ccc(NC(=O)c2ccco2)cc1`: 7.66%; for `Cc1ccsc1C(=O)OCC(=O)c1cc(C)n(CC2CCCO2)c1C` (stereo unspecified): 22.3%; for `N/C(=N\OC(=O)CCc1ccccc1)c1cccnc1`: -85.7% (active).
Regarding `O=C(/C=C/c1ccco1)Nc1ccc(Oc2ccccc2)cc1`, the activity change was -83.2% (active).
In the case of `CC(=O)c1nn(-c2ccc(C)cc2)cc1C(=O)c1cccc(Br)c1` it was 14.3%.
The same measure for `CCN(C(=O)COC(=O)C1CCN(S(=O)(=O)c2ccc(C)c(C)c2)CC1)C1CCS(=O)(=O)C1` (stereo unspecified): -3.07%; for `CCC(NC(=O)c1cc(COc2ccc(F)c(F)c2)on1)c1ccncc1` (stereo unspecified): 14%.
In the case of `CCN(C(=O)COc1cccnc1[N+](=O)[O-])C1CCS(=O)(=O)C1` (stereo unspecified), the activity change was 32.7%.
On to `C=CCNC(=S)N/N=C/c1ccc(OCc2ccccc2)cc1`, for which the activity change was 16.4%.
As for `CCOC(=O)c1cc(C(C)C)sc1NC(=O)COC(=O)c1nccnc1N`, the activity change is 29.5%.
In the case of `COc1ccc(C2N=C(N)N=C(N)N2c2ccccc2)cc1OC` (stereo unspecified) it was 19.2%; in that of `Cc1cc(CN(C)C(=O)c2cc(COc3ccc(C)c(C)c3)on2)n[nH]1`, -90.7% (active).
In the case of `O=C(Cc1cccs1)Nc1ccc([N+](=O)[O-])cc1` it was 10.5%; in that of `Cc1ccc(C2CC2C(=O)NN)cc1` (stereo unspecified), 19.8%; in that of `CN(C)c1ccc(/C=C/C(=O)c2ccc(O)cc2)cc1[N+](=O)[O-]`, -93% (active).
Regarding `CCc1ccccc1NC(=O)CCOc1ccccc1`, the activity change is 24.5%.
With `CCOC(=O)c1sc(NC(=O)c2sc(C)nc2C)nc1C`, the activity change is 1.24%.
In the case of `COc1cccc(NC(=O)COc2cc(C)cc3oc(=O)cc(C)c23)c1` it was 15.1%; in that of `Cc1cc(C)nc(N/N=C/c2ccc([N+](=O)[O-])o2)n1`, -83.7% (active).
In the case of `CCCCCc1ccc(-c2cn(Cc3ccc4ccccc4c3)nn2)cc1` it was 6.86%.
In the case of `COc1cc(C(=O)OCC(=O)NC(C)CCc2ccccc2)cc(OC)c1OC` (stereo unspecified) it was 17.1%.
For the compound `COc1ccccc1C(=O)N1C(CC(=O)Nc2ccccc2C)C(=O)NC2CCCCC21` (stereo unspecified), the activity change was 6.5%.
Turning to `CCCc1ccc(OCCNC(=O)c2ccccc2Br)cc1`, the activity change was 28.5%.
The same measure for `COc1ccc(C(=O)NNC(=S)NC(=O)c2ccccc2[N+](=O)[O-])cc1`: 34.4%.
The same measure for `COC(=O)c1ccc(SCc2ccccc2)nc1`: -80.3% (active); for `CC1CCN(C(=O)Cn2nnnc2CN2CCOCC2)CC1`: 8%.
The same measure for `Cc1cccnc1CC(C)NC(=O)c1cc(COc2cncc(Cl)c2)on1` (stereo unspecified): 10.5%; for `CC(=O)Oc1ccc2c(=O)oc(-c3ccc([N+](=O)[O-])cc3)nc2c1`: 9.78%.
As to `COc1ccc(Cc2nc3ccc(C(=O)N4CCC(N(C)C)C4)cc3o2)cc1` (stereo unspecified), the activity change is -2.62%.
The same measure for `Cc1ccc(-c2noc(CN3CCN(Cc4ccccc4)CC3)n2)cc1`: -10.7%.
Consider `CC1=CC=CC2=N/C(=N\S(=O)(=O)c3ccc(F)cc3F)c3ccccc3CN12`, for which the activity change is 21.6%.
The same measure for `CCCNC(=S)N1CCC(NC(=O)C23CC4CC(CC(C4)C2)C3)CC1`: 28.5%; for `CCOc1ccc(S(=O)(=O)Nc2ccncc2)c(C)c1C`: 21.3%.
The same measure for `Cc1ccc(/C=C/C(=O)Nc2ccc([N+](=O)[O-])c(NC(=O)/C=C/c3ccc(C)o3)c2)o1`: 34.4%.
Take `COc1cc(C(=O)NCc2ccncc2)cc(Br)c1OCc1ccccc1`: the activity change is 36.8%.
`O=C(Nc1ccc(F)c(Cl)c1)C1CCN(S(=O)(=O)c2cccnc2)CC1`: the activity change was -93.8% (active).
In the case of `O=C(COc1cccc2c1CCNC2=O)NC1CCCCC1` it was 2.05%; in that of `CCCCCCC12CCC(C(=O)O)(CC1)CC2`, 24.4%; in that of `O=C1CCCc2nn(-c3ccccc3)nc21`, 8.67%.
The same measure for `Cn1nccc1C(=O)N1CCCC(C(=O)c2ccc(Oc3ccccc3)cc2)C1` (stereo unspecified): -2.94%.
In the case of `Cc1cc(C(=O)N/N=C/c2cc([N+](=O)[O-])cc(C)c2O)n[nH]1` it was -86.5% (active); in that of `COc1cc(C=O)c(Br)cc1OCC(=O)NCc1ccccc1`, 15.5%.
As to `NC(=O)c1ccc(NC(=O)COC(=O)c2ccc([N+](=O)[O-])cc2)cc1`, the activity change is 17.8%.
In the case of `O=C(CC1SCCNC1=O)Nc1ccc(Cl)cc1` (stereo unspecified) it was -15%.
As to `O=C(Cc1ccc(F)cc1)N/N=C/c1ccc2c(c1)OCO2`, the activity change is 14.4%.
The same measure for `Oc1ccc(N=Nc2nccs2)c(O)c1`: -86.3% (active).
For the compound `O=c1c2ccccc2c(-c2ccc(Br)cc2)nn1Cc1ccccc1`, the activity change is 41.9%.
For the compound `Cc1cc(C)nc(N/N=C/c2ccncc2)n1`, the activity change was 10.7%.
The same measure for `Oc1c(Br)cc(/C=N/NC(=S)NCC2CCCO2)cc1Br` (stereo unspecified): 46.7%.
In the case of `COC(=O)c1ccc(CSc2nncn2C)cc1` it was 9.24%; in that of `Cc1ccccc1OCC(=O)Nc1ccc2c(c1)ncn2C`, 27.2%; in that of `O=C(c1cc(-c2cccc(O)c2)on1)N1CCc2ccccc2C1`, -84.1% (active).
Consider `CC(=O)c1ccc(S(=O)(=O)N(C)CCCC(=O)N(C)Cc2ccccc2F)cc1`, for which the activity change is 21.5%.
The same measure for `CN(C(=O)CN1C(=O)S/C(=C\c2ccccc2F)C1=O)C1CCS(=O)(=O)C1` (stereo unspecified): 34.2%; for `O=C(Nc1nnc(C2COc3ccccc3O2)o1)c1ccc(F)cc1` (stereo unspecified): -225% (active).
In the case of `COc1ccc(/C=C(\C#N)C(=O)OCC(=O)N(C)C2CCS(=O)(=O)C2)cc1` (stereo unspecified) it was 22.6%.
In the case of `Cc1nnc(NC(=O)/C=C/c2ccco2)s1` it was 12.9%; in that of `CCN(CC)CCn1c2c(c(SCC(=O)Nc3ccc(C(C)C)cc3)nc1=O)CCC2`, 5.82%; in that of `Cc1ccc(NS(=O)(=O)c2ccc3c(c2)NC(=O)CO3)cc1`, -85.9% (active).
With `Cc1ccc(-c2cc(C(=O)N3CCc4ccccc4C3)no2)cc1`, the activity change was 4.44%.
On to `O=C(/C=C/c1ccc(F)cc1)NC(=S)NNC(=O)c1cccnc1`, for which the activity change is -112% (active).
The same measure for `CN(C)S(=O)(=O)c1ccc(N/C=C(\[N+](=O)[O-])S(=O)(=O)c2ccccc2)cc1`: 28.7%; for `CC(=O)Nc1ccc(NS(=O)(=O)c2ccc3c(c2)NC(=O)CC(=O)N3)cc1`: 6.21%.
The same measure for `O=C(/C=C/Sc1ncn[nH]1)c1ccc(Cl)cc1`: -91.7% (active); for `O=C1C2CCCN2C(=O)N1CCCCN1CCN(c2cccc(C(F)(F)F)c2)CC1` (stereo unspecified): 12.2%; for `Cc1c(CC(=O)N2CCN(C(=O)C3COc4ccccc4O3)CC2)c(=O)oc2c(O)c(O)ccc12` (stereo unspecified): 10.9%.
For the compound `O=C(/C=C/c1ccc(F)cc1)NCCNC(=O)/C=C/c1ccc(F)cc1`, the activity change is 20.3%.
The same measure for `Cc1ccc(C(=O)N2CCN(S(=O)(=O)N3CCOCC3)CC2)cc1`: 14.3%; for `CC(=O)N1c2ccc(S(=O)(=O)N3CCC(C(=O)NC4CCCC(C)C4C)CC3)cc2CC1C` (stereo unspecified): 26.4%.
In the case of `O=S(=O)(Nc1cccc(Oc2ccc(Cl)cc2)n1)c1ccc(F)cc1` it was -97.1% (active).
In the case of `O=C(OCc1cn(-c2ccc(Cl)c(Cl)c2)nn1)c1ccccc1Cl` it was -28.4%.
For the compound `O=C(COC(=O)C1CCCCC1)Nc1ccc([N+](=O)[O-])cc1`, the activity change is -83.6% (active).
In the case of `CN(C)S(=O)(=O)N1CCC(Oc2cccc(C(=O)NCCCC3CCCC3)c2)CC1` it was 1.44%; in that of `C=C(C)c1cccc(C(C)(C)NC(=O)NC2CCCC2)c1`, 1.39%.
The same measure for `CCOc1ccc(/C=N/NC(N)=S)cc1`: -94.8% (active); for `NC(=O)CN1CCCC1c1ccc2c(c1)OCCO2` (stereo unspecified): 22.1%; for `O=C(NCc1cccc(CNC(=O)Nc2cccc(O)c2)c1)Nc1cccc(O)c1`: 3.61%.
In the case of `N/C(=N\OC(=O)Cc1ccccc1[N+](=O)[O-])c1ccc(Br)cc1`, the activity change is -5%.
In the case of `CN(C)S(=O)(=O)c1ccc(Oc2ccc(S(=O)(=O)N(C)C)cc2)cc1` it was -86.2% (active); in that of `O=C(CSc1ncn[nH]1)N/N=C/c1ccc(F)cc1`, -5.64%.
The same measure for `O=C(NC1CCCCC1)c1ccc(-c2ccc(Cl)cc2)o1`: 2.19%.
The same measure for `O=C(Cc1ccc2c(c1)CCCC2)Nc1ccccc1Cl`: -3.68%.
As to `O=C(Nc1cccnc1)c1cccc(S(=O)(=O)N2CCCC2)c1`, the activity change was 6.26%.
In the case of `O=C(/C=C/c1ccco1)Nc1cccc(-c2nc3ccccc3[nH]2)c1` it was 4.93%; in that of `O=C(/C=C/c1ccc2c(c1)OCCO2)c1ccc(O)cc1`, -84.5% (active); in that of `O=c1[nH]c(NCCO)nnc1Cc1ccc(Cl)cc1`, -1.67%.
As to `O=c1c2sccc2nc(SCc2cc(=O)n3ccccc3n2)n1-c1ccc(Br)cc1`, the activity change is 19.6%.
